ERK EGF block: qHTS Assay for Inhibitors of the ERK Signaling Pathway using a Homogeneous Screening Assay; Stimulation with EGF; HEK293-V1b, EGF-stimulated phospho-ERK AlphaScreen; Potency, µM (doses to about 11.5 µM), without a hit: top-dose activity change, negative = inhibition, actives largely listed as inhibitors; hit rate 0.41% among 130,000; AID 1454, 2008; active = well fitted inhibition curve with a large enough effect;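 also: plate controls were stimulated vehicle wells for no effect and unstimulated vehicle basal for full effect; nearly all actives have a fitted effect of over 55% in size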
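HEK293 cells stably expressing V1b receptor, serum-reduced (1% FBS) overnight, got compound for 30 min at 37C, then 25 nM EGF for 5 min. Lysate phospho-ERK read by AlphaScreen SureFire; AC50 from Hill fits.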
An asterisk follows results filed as active; [ ] = another dose, or the depositor's remark. Many of the other results were omitted from the sample, so hits are more common in it than they were. Potency is read from the fitted curve at half-maximal effect.

What do the screens show for `COc1ccc(-n2c(=O)c(CCc3ccccc3)nc3cnc(N(C)C)nc32)cc1`?
ERK EGF block: 4%

What do the screens show for `COc1ccc(/C=C2\SC(=O)N(CC(=O)NNC(=O)c3ccccc3O)C2=O)cc1OC`?
ERK EGF block: 13µM*

Results for CCc1ccc(C(=O)COC(=O)c2n[nH]c3ccccc23)cc1 ?
ERK EGF block: 11%

How did COc1ccc(S(=O)(=O)N2CCCC2)c(Cl)c1Cl do in these assays?
ERK EGF block: 2%

What do the screens show for `Cc1ccc2cc(CCNC(=O)c3cc4ccccc4o3)c(=O)[nH]c2c1C`?
ERK EGF block: 32µM*

How did COc1ccc(CN2CCN(CC=C(C)C)C(CCO)C2)cc1Cn1cccn1 (stereo unspecified) do in these assays?
ERK EGF block: -1%

What do the screens show for `CC(C)CC1NC(=O)C(CCCN)NC(=O)C(C(C)C)NC(=O)C2CCCN2C(=O)C(Cc2ccccc2)NC(=O)C(CC(C)C)NC(=O)C(CCCN)NC(=O)C(C(C)C)NC(=O)C2CCCN2C(=O)C(Cc2ccccc2)NC1=O` (stereo unspecified)?
ERK EGF block: 3.5µM*

What do the screens show for `COc1ccc(N2CCC(CNC(=S)Nc3cc(C)ccc3C)C2)cc1` (stereo unspecified)?
ERK EGF block: 14µM*

How did COc1ccc(C(=O)/C=C/c2ccc(O)cc2)cc1 do in these assays?
ERK EGF block: -3%[57.5 µM]

What do the screens show for `O=[N+]([O-])c1ccc(N/N=C2\CC3CC=CC23)cc1` (stereo unspecified)?
ERK EGF block: -13%

How did COc1cc(OC)c2c(c1C(CCN1CCOCC1)c1ccc(N(C)C)cc1)OC(=O)CC2c1ccc(N(C)C)cc1 (stereo unspecified) do in these assays?
ERK EGF block: -6%[57.5 µM]

Results for S=C(c1c[nH]c2ccc(Br)cc12)N1CCOCC1 ?
ERK EGF block: 33%

Results for CC(NC(=O)C12CC3CC(CC(C3)C1)C2)C(=O)N/N=C/C1=C(N2CCOCC2)C(=C\c2cccc([N+](=O)[O-])c2)/CC1 (stereo unspecified) ?
ERK EGF block: 19%

What do the screens show for `COc1ccc(-n2c(NN)nc3sc4c(c3c2=O)CCCC4)cc1`?
ERK EGF block: -4%

What do the screens show for `COc1ccc(/C=N/NS(C)(=O)=O)c(OC)c1`?
ERK EGF block: 6%

Results for COc1ccc(OCC(=O)Nc2c3c(nn2C(C)(C)C)CSC3)cc1 ?
ERK EGF block: 6%

What do the screens show for `Cc1[nH]n(-c2ccccc2)c(=O)c1N=Nc1ccc2c(c1)OCCO2`?
ERK EGF block: 13µM*

What do the screens show for `O=C(c1ccc(CSc2nc3ccncc3[nH]2)cc1)N1CCCCCC1`?
ERK EGF block: -6%[57.5 µM]

Results for c1cc2c(cc1C1CCCCC1)c1c3n2CCCNC3CCC1 (stereo unspecified) ?
ERK EGF block: 28µM*

How did Cc1ccc2[nH]c(=O)c(CN(Cc3cccnc3)C(=S)NCCCN(C)C)cc2c1 do in these assays?
ERK EGF block: -10%

How did CCN1C(=O)C(CC(=O)Nc2ccc(Cl)cc2)N(NC(=O)c2ccncc2)C1=S (stereo unspecified) do in these assays?
ERK EGF block: -1%[57.5 µM]

How did FC(F)(F)COc1cc(-c2nnc(SCc3ccccc3)n2Cc2ccco2)cc(OCC(F)(F)F)n1 do in these assays?
ERK EGF block: -21%[57.5 µM]

Results for CCC(=O)/C=C1/Sc2ccc(OC)cc2N1CCO ?
ERK EGF block: 14%

How did Cc1cc(Cl)ccc1OCC(=O)N1CCCN(C(=O)COc2ccc(Cl)cc2C)CC1 do in these assays?
ERK EGF block: 32µM*

What do the screens show for `C[C@@H]1[C@H]2CC[C@@H]3[C@@H]4CC=C5C[C@@H](N(C)C)CC[C@]5(C)[C@@H]4CC[C@@]32CN1C`?
ERK EGF block: -1%[25.7 µM]

What do the screens show for `CC(=O)c1ccccc1OCC(O)CN1CCN(CCN2C(=O)c3cccc4cccc(c34)C2=O)CC1` (stereo unspecified)?
ERK EGF block: 25µM*

What do the screens show for `Cc1c(NC2=CC(=O)CC(C)(C)C2)ccc([N+](=O)[O-])c1C`?
ERK EGF block: -4%

What do the screens show for `Cc1ccc(N2CCN(/N=C/c3ccccc3[N+](=O)[O-])CC2)cc1`?
ERK EGF block: -4%

What do the screens show for `CNc1nnc(-c2ccc(N(C)C)cc2)s1`?
ERK EGF block: -8%

How did Cc1ccccc1C(=O)Nc1c(-c2cccs2)c(=O)c2ccccc2n1C do in these assays?
ERK EGF block: -1%[57.5 µM]

How did COc1ccc(NC(=O)CC2C(=O)N(C)C(=S)N2Cc2cccs2)cc1 (stereo unspecified) do in these assays?
ERK EGF block: 1%

Results for O[C@H](CCCN1CCN(c2ncc(F)cn2)CC1)c1ccc(F)cc1 ?
ERK EGF block: -2%

How did NS(=O)(=O)c1ccc(Oc2ccc(S(N)(=O)=O)cc2)cc1 do in these assays?
ERK EGF block: -10%

What do the screens show for `CCC(/C=C1\Sc2ccc(OC)cc2N1CCO)=C\c1sc2ccc(OC)cc2[n+]1CCO`?
ERK EGF block: 14µM*

Results for Cc1ccc(NC(=O)c2ccncc2)cc1S(=O)(=O)N(C)C ?
ERK EGF block: 14%

Results for CC1O[C@@H](O[C@H]2C(Oc3cc(O)c4c(c3)OC(c3ccc(O)cc3)CC4=O)OC(CO)C(O)C2O)C(O)C(O)C1O (stereo partly specified) ?
ERK EGF block: 12%

What do the screens show for `C/C=C(/C)C(=O)OC1c2c(ccc3ccc(=O)oc23)OC(C)(C)C1OC(C)=O` (stereo unspecified)?
ERK EGF block: -1%

What do the screens show for `CCc1cccc(C)c1NC(=O)c1ccc(CN2CCc3ccccc3C2)cc1`?
ERK EGF block: 8%

How did O=C(NNC(=O)c1ccc2c(c1)OCO2)NC12CC3CC(CC(C3)C1)C2 do in these assays?
ERK EGF block: -2%

How did CSc1ccccc1NC(=O)Nc1ccccc1Cl do in these assays?
ERK EGF block: 3%[57.5 µM]

How did CC(=O)Nc1ccccc1N(CC(O)Cn1c2ccccc2c2ccccc21)S(=O)(=O)c1ccc(C)cc1 (stereo unspecified) do in these assays?
ERK EGF block: 5%

Results for O=C(OCC(=O)N(Cc1ccccc1)C1CCS(=O)(=O)C1)c1cc2c(s1)CCCC2 (stereo unspecified) ?
ERK EGF block: 1%

What do the screens show for `NC(=S)N=Nc1c(O)[nH]c2ccccc12`?
ERK EGF block: 7%

What do the screens show for `COc1cc(/C=N/Nc2nc(-c3ccc(S(=O)(=O)N(C)C)cc3)cs2)ccc1O`?
ERK EGF block: 8.9µM*

Results for CCOC(=O)N/N=C/C=C/c1ccccc1[N+](=O)[O-] ?
ERK EGF block: 9%

How did CCc1ccc(OCC(=O)N/N=C/c2cc([N+](=O)[O-])ccc2N2CCOCC2)cc1 do in these assays?
ERK EGF block: 0%

Results for O=[N+]([O-])c1ccc(N/N=C/c2ccccc2)c(F)c1 ?
ERK EGF block: -10%

What do the screens show for `CC(Cc1cccs1)NC(=O)Nc1ccc([N+](=O)[O-])cc1` (stereo unspecified)?
ERK EGF block: -5%

What do the screens show for `O=C(NNC(=S)NC1CC2C=CC1C2)c1cccnc1` (stereo unspecified)?
ERK EGF block: -1%[57.5 µM]

How did COc1ccc(N2CCN(C(=O)Nc3ccccc3Cl)CC2)cc1 do in these assays?
ERK EGF block: -1%

Results for O=S(=O)(c1ccc(Cl)c(NC(=S)Nc2ccccc2N2CCOCC2)c1)N1CCOCC1 ?
ERK EGF block: 3%

How did O=C1c2ccccc2C(=O)c2c(Nc3ccc(CCO)cc3)ccc(O)c21 do in these assays?
ERK EGF block: 14µM*

Results for O=C(COC(=O)COc1ccc(Cl)cc1Cl)Nc1cccnc1Cl ?
ERK EGF block: 10%

What do the screens show for `O=C(Nc1ccc(F)cc1)OCCOc1ccc(Br)cc1`?
ERK EGF block: -7%[57.5 µM]

How did CCCOc1ccc(-c2csc3ncn(Cc4ccc(C(=O)O)cc4)c(=O)c23)cc1 do in these assays?
ERK EGF block: -13%

How did Cn1cccc1/C=N/N1CCN(Cc2cccc3ccccc23)CC1 do in these assays?
ERK EGF block: 18µM*

What do the screens show for `Cc1ccccc1-n1c(C)nnc1SCC(=O)NNC(=O)c1ccccc1`?
ERK EGF block: 6%

Results for CC(C)CC(COCc1ccc(F)cc1)N1CCN(C(=O)c2cccc(C(F)(F)F)c2)CCC1=O (stereo unspecified) ?
ERK EGF block: -4%

Source: PubChem
